Assay results from PubChem BioAssay (NCATS).
Inconclusive results are not listed. A call without a number means that no potency is given here. Unmarked numbers belong to inactive results. The source made the active and inactive calls. Calls follow the shape of the dose curve; as a rule, active = well fitted activation curve with a large enough effect; inconclusive = small, poorly fitted or top-dose-only effect; inactive = flat fitted curve, though single readings scatter.

Assay: Primary redox qHTS assay for identification of artifact compounds. (AID 1845223)
Details: Amplex Red/HRP redox cycling with DTT, fluorescence; series mostly up to 53.8 µM
Outline: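 Redox-cycling detection via DTT (250 uM final) oxidation coupled to Amplex Red (25 uM)/HRP (250 mU/mL) in HBSS. 15 min preincubation plus 30 min after DTT, room temperature. Ex/Em 525/598 nm; 4-parameter Hill fit against DMSO and 10 uM DA3003.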

Structure (SMILES) | Potency | redox activity (% of DA3003)
O=C(NN1CCCCC1)c1nn(-c2ccc(Cl)cc2Cl)c(-c2ccc(C#Cc3ccc(C(F)(F)F)cc3)s2)c1CNS(=O)(=O)N1CCCC1 | inactive | –
O=C(O[C@H]1[C@@H]2C=CO[C@@H](O[C@@H]3O[C@H](CO)[C@@H](O)[C@H](O)[C@H]3O)[C@@H]2[C@@]2(CO)O[C@@H]12)c1ccc(O)cc1 | inactive | –
C[C@]1(OC(=O)/C=C/c2ccccc2)C[C@H](O)[C@]2(O)C=CO[C@@H](O[C@@H]3O[C@H](CO)[C@@H](O)[C@H](O)[C@H]3O)C12 (stereo partly specified) | inactive | –
CC(/C=C/[C@]1(O)[C@@]2(C)CO[C@@]1(C)C[C@@H](O)C2)=C\C(=O)O[C@@H]1O[C@H](CO)[C@@H](O)[C@H](O)[C@H]1O | inactive | –
CC1CCC23COC(=O)C2=CC(O)CC3C1(C)CCC1=CC(=O)OC1O (stereo unspecified) | inactive | –
O=c1c2ccccc2nc2n1CCC2O (stereo unspecified) | inactive | –
CC(C#N)C(C)O[C@@H]1O[C@H](CO)[C@@H](O)[C@H](O)[C@H]1O (stereo partly specified) | inactive | –
CC1[C@@H](O)[C@@H](O)C2[C@]3(C)C(C[C@H]4OC(=O)[C@H](O)[C@]1(O)[C@@]24C)C(C)(O)C[C@H](O)[C@H]3O (stereo partly specified) | inactive | –
O=C1N(CC2CCCCN2)CCN1c1ccccc1 (stereo unspecified) | inactive | –
CC(=O)O[C@H]1CC[C@@]2(CI)C(=CC[C@@H]3[C@@H]2CC[C@]2(C)[C@@H]([C@H](C)CCCC(C)C)CC[C@@H]32)C1 | – | -3.63% [at 11.5 µM]
C[C@H]1CC[C@@]2(OC1)O[C@H]1CC3C4CC=C5C[C@H](O)C[C@@H](O[C@@H]6O[C@@H](C)[C@H](O)[C@@H](O)[C@H]6O[C@@H]6O[C@@H](C)[C@H](O)[C@@H](O)[C@H]6O)[C@]5(C)C4CC[C@]3(C)[C@H]1[C@@H]2C (stereo partly specified) | inactive | –
CN[C@@H]1[C@@H](O)[C@@H](O[C@@H]2[C@@H](O)[C@H](O[C@H]3O[C@H](CN)[C@@H](O)[C@H](O)[C@H]3O)[C@@H](N)C[C@H]2NC(=O)[C@@H](O)CN)OC[C@]1(C)O | inactive | –
C[C@H]1CN(C[C@H](Cc2ccccc2)C(=O)NCC(=O)O)CC[C@@]1(C)c1cccc(O)c1 | inactive | –
COC(=O)C1=CO[C@@H](O[C@@H]2O[C@H](CO)[C@@H](O)[C@H](O)[C@H]2O)[C@@H]2[C@@H](C)[C@@H](O)C[C@H]12 | inactive | –
CC1=C2C3OC(=O)C(C)C3(O)CCC2(C)CCC1=O (stereo unspecified) | inactive | –
CC(=O)OC[C@]1(O)[C@H]2[C@H](OC(=O)CC(C)C)OC=C(CO[C@@H]3O[C@H](CO)[C@@H](O)[C@H](O)[C@H]3O)[C@H]2C[C@@H]1O | inactive | –

Structure (SMILES) | Potency | redox activity (% of DA3003)
CC[C@H]1OC(=O)C[C@@H](O)[C@H](C)[C@@H](O[C@@H]2O[C@H](C)[C@@H](O)[C@H](N(C)C)[C@H]2O)[C@@H](CCN2C[C@H](C)C[C@H](C)C2)C[C@@H](C)C(=O)/C=C/C(C)=C/[C@@H]1CO[C@@H]1O[C@H](C)[C@@H](O)[C@@H](OC)[C@H]1OC | inactive | –
CC(O)(CC(=O)O)CC(=O)O[C@@H]1[C@@H](O)[C@H](OCCc2ccccc2)O[C@H](CO)[C@H]1O (stereo partly specified) | inactive | –
Nc1nonc1C(=Nc1ccc(F)c(Cl)c1)NO | inactive | –
C[C@@H]1C[C@H](O)/C=C/[C@H](O)[C@@H](O)CC(=O)O1 | inactive | –
C=C1CC/C=C(/CO)C(=O)C[C@@H]2[C@@H]1CC2(C)C | inactive | –
OC[C@H]1O[C@@H](OCCc2ccc(O)cc2)[C@H](O)[C@@H](O)[C@@H]1O | inactive | –
CC(CCC1C(C(=O)O)=CC(=O)CC1(C)C)O[C@@H]1O[C@H](CO)[C@@H](O)[C@H](O)[C@H]1O (stereo partly specified) | inactive | –
CCn1c2ccccc2c2cc(CNC)ccc21 | inactive | –
O=C1NCc2nc3ccccc3c(=O)n2C1Cc1c[nH]c2ccccc12 (stereo unspecified) | inactive | –
CCOC(=O)N1CCC(NCCNC(=O)c2ccccc2C)CC1 | inactive | –
CC(=O)N1CCN(NC(=O)c2ccc(F)cc2)CC1 | inactive | –
C=C1C(O[C@@H]2O[C@H](CO)[C@@H](O)[C@H](O)[C@@H]2O)CC2C(C)(C)C(O)CCC2(C)C1CC/C(C)=C\CO (stereo partly specified) | inactive | –
COC(=O)C1C(c2ccc(O)cc2)C(C(=O)OC)C1c1ccc(O)cc1 (stereo unspecified) | inactive | –
C=C1C(=O)O[C@H]2[C@H]1[C@@H](OC(=O)C(C)CO)C[C@@]1(C)[C@H](O)CCC(=O)[C@H]21 (stereo partly specified) | inactive | –
COC(=O)[C@H](CC1C=NC=N1)NCC12CC3CC(CC(C3)C1)C2 (stereo partly specified) | inactive | –
